Compounds with a hit are over-represented: about 3.5% of the library has one in this group of screens.
GPR151 activ: activators of human GPR151, primary screen, cell-based, PathHunter beta-arrestin, luminescence | G-protein coupled receptor 151 (Homo sapiens), Q8TDV0 | PathHunter beta-arrestin GPR151 cells | activation, % at 11.2 µM | 1% of 650,000 active | AID 1508602, 2020; in the data active = activation above about 4.9%
Target sequence (Q8TDV0 whole entry, looked up): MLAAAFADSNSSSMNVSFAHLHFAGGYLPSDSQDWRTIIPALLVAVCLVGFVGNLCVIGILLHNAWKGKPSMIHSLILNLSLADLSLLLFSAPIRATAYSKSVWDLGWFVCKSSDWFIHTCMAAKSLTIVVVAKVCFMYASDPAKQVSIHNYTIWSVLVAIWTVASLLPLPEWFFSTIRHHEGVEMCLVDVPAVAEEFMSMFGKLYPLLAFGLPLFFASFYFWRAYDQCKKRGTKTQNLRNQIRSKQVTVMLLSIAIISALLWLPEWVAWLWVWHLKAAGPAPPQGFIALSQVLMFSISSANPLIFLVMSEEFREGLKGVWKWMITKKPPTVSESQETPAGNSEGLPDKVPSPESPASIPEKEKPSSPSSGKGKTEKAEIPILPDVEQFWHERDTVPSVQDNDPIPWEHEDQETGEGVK
MITF primary: MITF inhibitors, primary screen, biochemical, AlphaScreen, human; Microphthalmia-associated transcription factor (Homo sapiens), O75030; 0.91% of 650,000 active; inhibition, % at 2.6 µM; AlphaScreen MITF homodimerization, bead proximity signal; in the data active = inhibition above about 50%
FBW7 act: FBW7 E3 ligase activators, primary screen, biochemical, AlphaScreen, human; F-box/WD repeat-containing protein 7 (Homo sapiens), Q969H0; AlphaScreen FBW7–phospho-cyclin E peptide binding, activator screen; normalized activity (activation), % at 26.1 µM; 0.13% of 650,000 active; in the data active = normalized activity above about 1.9%;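 also: purified mutant Fbw7 with reduced substrate affinity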
TEAD-YAP block: TEAD-YAP interaction inhibition, primary screen, TEAD-YAP interaction inhibitor project, luminescence, HEK-TIYL cells | 1.4% of 640,000 active | TEAD-Gal4/YAP UAS-luciferase luminescence | inhibition, % at 9.12 µM | AID 1259422, 2018; in the data active = inhibition above about 32%
GPR151 confirm: GPR151 activators, triplicate retest, confirmation, cell-based, PathHunter beta-arrestin, luminescence. shares compounds with GPR151 activ. AID 1508609, 2020. 6,700 tested, under 10 active. GPR151 PathHunter beta-arrestin cells, 90 min; % of EA-reagent control over plate median. activation, % at 11.2 µM;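 active = mean percent activation across replicates above the confirmation screen cutoff of 4.91%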
GPR119 counter: GPR119 activators in beta-arrestin cells, counter-screen for GPR151 activator project, cell-based, PathHunter beta-arrestin, luminescence, triplicate. 90 min; 0 = compound-well median, 100 = enzyme-acceptor control. 0.3% of 6,700 active. AID 1508611, 2020. activation, % at 11.2 µM. shares compounds with GPR151 activ;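 active = mean percent activation in the counterscreen above 29.09%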;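 also: counterscreen on off-target GPR119 to flag nonselective hits from the GPR151 activator screen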
Of the large screens only hits and unclear results are named; the others gave an inactive call (follow-up assays come after a bar, where shown); ! = a repeat was not active.

Clc1cccc(OCCn2cncn2)c1	none
COC(=O)c1cc2ccsc2n1Cc1ccc([N+](=O)[O-])cc1	none
CC(NC(=O)c1ccco1)c1nnc2n1CCN(Cc1cnc(-c3ccccc3)s1)CC2 (stereo not drawn)	none
COc1ccc(CNc2cc(C)nc(-c3ccccc3)n2)cc1	none
CN1NC2(CCCC2)NC1=S	none
Cc1ccccc1C(=O)NC(C)c1nnc2n1CCN(Cc1ccc(F)cc1)CC2 (stereo not drawn)	GPR151 activ 6.5 | GPR151 confirm inactive | GPR119 counter inactive
Cc1ccccc1C(=O)N/N=C/c1ccc(OCC(=O)N2CCCCC2)cc1	GPR151 activ 6.7 | GPR151 confirm inactive | GPR119 counter inactive
COc1cc(C(Nc2cccc(C)n2)c2ccc3ccc(C)nc3c2O)ccc1O (stereo not drawn)	GPR151 activ 5.2 | GPR151 confirm inactive | GPR119 counter inactive
COc1ccc(Br)c(C(=O)N/C(=C/c2cccc([N+](=O)[O-])c2)C(=O)Nc2cc(Cl)ccc2C)c1	none
O=C(Cc1ccc(Br)cc1)Nc1ncc([N+](=O)[O-])s1	none
COCCCNC(=O)CN(c1ccc(I)cc1)S(C)(=O)=O	GPR151 activ 6.7 | GPR151 confirm inactive | GPR119 counter inactive
CCC1=NN(C(=O)Cc2ccccc2)C(O)(c2ccccc2)C1 (stereo not drawn)	GPR151 activ 6.9 | GPR151 confirm inactive | GPR119 counter inactive
CCOc1cc(C(=O)Nc2ccccc2N2CCOCC2)cc(OCC)c1OCC	GPR151 activ 5.8 | GPR151 confirm inactive | GPR119 counter inactive
CC(C)(C)NC(=O)CN(Cc1ccccc1)S(=O)(=O)c1ccc(F)cc1	GPR151 activ 5.3 | GPR151 confirm inactive | GPR119 counter inactive
COc1cccc(NC(=O)CSc2nc3ccccc3c(=O)n2CCc2ccc(OC)c(OC)c2)c1	GPR151 activ 5.0 | GPR151 confirm inactive | GPR119 counter inactive
CCc1nc(NCCCCCO)c2nnn(Cc3ccccc3)c2n1	none
O=C(Nc1cnn(Cc2ccc(Cl)cc2)c1)c1ccccc1	none
CCCCCCCNC(=O)COc1ccc2c(c1)C(=O)CC(C)(C)O2	none
COc1ccc(S(=O)(=O)NC2CCCCC2)cc1	none
COC(=O)c1cc(OC)c(OC)cc1NC(=O)c1ccccc1C	GPR151 activ 9.7 | GPR151 confirm inactive | GPR119 counter inactive
CC1C(=O)N(Cc2ccc(Cl)cc2Cl)C(=O)CS1=O (stereo not drawn)	GPR151 activ 6.6 | GPR151 confirm inactive | GPR119 counter inactive
CCn1c(=O)c2c(nc(SCC(N)=O)n2C)n(C)c1=O	none
CCOc1ccccc1/C=C1\Oc2c(ccc(O)c2CN2CCN(CCO)CC2)C1=O	GPR151 activ 6.8 | GPR151 confirm inactive | GPR119 counter inactive
Cn1c(N/N=C\c2cccs2)cc(=O)n(C)c1=O	GPR151 activ 6.6 | GPR151 confirm inactive | GPR119 counter inactive
Fc1ccc(C2=CC(c3ccccc3)n3nnnc3N2)cc1 (stereo not drawn)	none
O=C1CCC(CCC(=O)N2Cc3ccccc3OC(c3ccccc3)C2)=NN1 (stereo not drawn)	GPR151 activ 9.9 | GPR151 confirm inactive | GPR119 counter inactive
CCOc1cccc(/C=N/NC(=O)c2ccc(C)cc2C)c1O	none
CCN(CC)C(=O)Cn1cnc2sc(C(=O)Nc3ccc(F)c(Cl)c3)c(C)c2c1=O	none
CC(=O)Nc1nc(-c2ccc3c(c2)CCO3)cs1	none
CCCN(CCC)C(=O)c1sc2nc(C)nc(N3CCCCC3)c2c1C	GPR151 activ 5.5 | GPR151 confirm inactive | GPR119 counter inactive
O=C(Nc1ccc(N2CCOCC2)cc1)c1csc(-c2ccccc2)n1	none
COc1ccc(/C=C2\NC(=S)NC2=O)cc1C	none
O=C(CN(CC1CCCO1)C(=O)CCC(=O)Nc1ccccn1)NCC1CCCO1 (stereo not drawn)	GPR151 activ 5.0 | GPR151 confirm inactive | GPR119 counter inactive
COc1cc(/C=C2/C(=N)N3OC(C)=CC3=NC2=O)cc(Cl)c1OC(=O)c1ccccc1	none
CCCCC1CCC(C(=O)OCC(=O)c2ccc(-c3ccc(Br)cc3)cc2)CC1 (stereo not drawn)	GPR151 activ 6.6 | GPR151 confirm inactive | GPR119 counter inactive
COc1ccc(-n2nc(C(=O)NCc3ccc(F)cc3)c3ccccc3c2=O)cc1	none
O=C(NCc1ccco1)/C(=C\c1ccc(Br)cc1)NC(=O)c1ccccc1	GPR151 activ 7.0 | GPR151 confirm inactive | GPR119 counter inactive
CCN(CC)c1c(-c2ccccc2)c2cc(Br)ccc2[nH]c1=O	GPR151 activ 5.9 | GPR151 confirm inactive | GPR119 counter inactive
FC1(F)Oc2ccc(Nc3nccc(-c4cncc(N5CCOCC5)c4)n3)cc2O1	none
O=C(NCc1ccc2c(c1)OCO2)C(=O)Nc1ccccc1	none
CCOC(=O)N1CCC(Nc2nncc(-c3ccc(OC)cc3)n2)CC1	GPR151 activ 10.3 | GPR151 confirm inactive | GPR119 counter inactive
CCc1cccc(NC(=O)c2sccc2S(=O)(=O)N(C)c2ccc(C)cc2)c1	GPR151 activ 6.0 | GPR151 confirm inactive | GPR119 counter inactive
COc1cc(NC(=O)c2ccccc2OC)c(C(=O)O)cc1OC	GPR151 activ 6.7 | GPR151 confirm inactive | GPR119 counter inactive
O=C(NCCC1=CCCCC1)c1cccnc1SCc1ccccc1F	GPR151 activ 5.4 | GPR151 confirm inactive | GPR119 counter inactive
CCOC(=O)C1=C(c2ccccc2)N=c2s/c(=C\c3cccs3)c(=O)n2C1c1ccc(OC)cc1 (stereo not drawn)	none
CCOc1cc(N2CCOCC2)c(OCC)cc1NC(=O)c1cccc([N+](=O)[O-])c1C	none
NC(=O)c1c(NC(=O)CCSc2ccccc2)sc2c1CCCC2	none
NC(=O)c1ccccc1Nc1cc(NC(=O)Cc2ccc(F)c(F)c2)ncc1F	none
NC(=O)c1ccsc1NC(=O)CSc1ncnc2sc(-c3ccccc3)cc12	none
Cn1c(=O)c2c(NC(=O)c3c(F)cccc3F)ccnc2n(C)c1=O	GPR151 activ 10 | GPR151 confirm inactive | GPR119 counter inactive
CCCOC(=O)C1=C(C)NC2=C(C(=O)CCC2)C1c1cccnc1 (stereo not drawn)	GPR151 activ 6.1! | GPR151 confirm inactive | GPR119 counter inactive
OCC1CCN(C2CCCN(Cc3ccccc3C(F)(F)F)C2)CC1 (stereo not drawn)	none
COc1cc(Br)c(CN2CCCN(C)CC2)cc1OC	none

Compound activity as filed in PubChem BioAssay.
